Assay results published in PubChem BioAssay (EPA / NIEHS).
Inconclusive results are not listed. Calls of active or inactive are those of the source. Rule for the calls: active = hit-call score of the fitted dose curve at least 0.9, where 1 is the maximum; inconclusive = response in the unintended direction; inactive = score below 0.9.

target: Androgen Receptor/SRC-1 Co-activator, AR (gene 367) (UniProt P10275); assay: OT_AR_ARSRC1_0480: Odyssey Thera (OT) 8-hour HEK293T Protein-Complementation Assay for Androgen Receptor/SRC-1 Co-activator (AID 2283354);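 note: hits raise the complementation signal above DMSO so AC50 marks enhancers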
Experimental: OT_AR_ARSRC1_0480 is a cell-based, single-readout assay that uses HEK293T, a human kidney cell line, with measurements taken at 8 hours after chemical dosing in a 384-well plate.OT_AR_ARSRC1_0480 is one of one assay component(s) measured or calculated from the OT_AR_ARSRC1_0480 assay. It is designed to make measurements of protein fragment complementation, a form of binding reporter, as detected with fluorescence intensity signals by Protein-fragment Complementation technology.Data from the assay component OT_AR_ARSRC1_0480 was analyzed into 1 assay endpoint. This assay endpoint, OT_AR_ARSRC1_0480, was analyzed in the positive analysis fitting direction relative to DMSO as the negative control and baseline of activity. Using a type of binding reporter, measures of receptor for gain-of-signal activity can be used to understand the binding at the pathway-level as they relate to the gene AR. Furthermore, this assay endpoint can be referred to as a primary readout, because the performed assay has only produced 1 assay endpoint. To generalize the intended target to other relatable targets, this assay endpoint is annotated to the nuclear receptor intended target family, where the subfamily is steroidal.
Protein-fragment complementation assay, or PCA, is a method for the identification and quantification of protein-protein interactions. In the PCA, the proteins of interest ("bait" and "prey") are each covalently linked to fragments of a third protein (e.g. DHFR, which acts as a "reporter"). Interaction between the bait and the prey proteins brings the fragments of the reporter protein in close proximity to allow them to form a functional reporter protein whose activity can be measured. The OT AR / SRC-1 assay assessed androgen receptor chemical interactions using a rapidly maturing, intensely fluorescent mutant of YFP known as Venus, rationally dissected into two separate fragments. […] Fusion constructs were transfected into HEK293T cells with a (Gly4Ser)2 linker between the AR/SRC-1 and YFP fragment genes to facilitate complementation when interacting proteins bring fragments into close proximity. The construct is stably expressed in HEK293T cells. […] Images were acquired on an Evotec Opera at 2 wavelengths (488 and 635nm), and the ratio of fluorescence in the nucleus relative to fluorescence in the cytoplasm (N/C Ratio) in the 488nm channel was calculated for a minimum of 400 cells per image. Both agonists and antagonists of the AR receptor induce nuclear translocation to varying degrees. […] The OT AR/SRC-1 assay was also run for 16 hours (see description for OT_AR_ARSRC1_0960).

Sequence of Androgen Receptor/SRC-1 Co-activator, AR (gene 367) (P10275 whole entry, looked up, the tested form may be a part): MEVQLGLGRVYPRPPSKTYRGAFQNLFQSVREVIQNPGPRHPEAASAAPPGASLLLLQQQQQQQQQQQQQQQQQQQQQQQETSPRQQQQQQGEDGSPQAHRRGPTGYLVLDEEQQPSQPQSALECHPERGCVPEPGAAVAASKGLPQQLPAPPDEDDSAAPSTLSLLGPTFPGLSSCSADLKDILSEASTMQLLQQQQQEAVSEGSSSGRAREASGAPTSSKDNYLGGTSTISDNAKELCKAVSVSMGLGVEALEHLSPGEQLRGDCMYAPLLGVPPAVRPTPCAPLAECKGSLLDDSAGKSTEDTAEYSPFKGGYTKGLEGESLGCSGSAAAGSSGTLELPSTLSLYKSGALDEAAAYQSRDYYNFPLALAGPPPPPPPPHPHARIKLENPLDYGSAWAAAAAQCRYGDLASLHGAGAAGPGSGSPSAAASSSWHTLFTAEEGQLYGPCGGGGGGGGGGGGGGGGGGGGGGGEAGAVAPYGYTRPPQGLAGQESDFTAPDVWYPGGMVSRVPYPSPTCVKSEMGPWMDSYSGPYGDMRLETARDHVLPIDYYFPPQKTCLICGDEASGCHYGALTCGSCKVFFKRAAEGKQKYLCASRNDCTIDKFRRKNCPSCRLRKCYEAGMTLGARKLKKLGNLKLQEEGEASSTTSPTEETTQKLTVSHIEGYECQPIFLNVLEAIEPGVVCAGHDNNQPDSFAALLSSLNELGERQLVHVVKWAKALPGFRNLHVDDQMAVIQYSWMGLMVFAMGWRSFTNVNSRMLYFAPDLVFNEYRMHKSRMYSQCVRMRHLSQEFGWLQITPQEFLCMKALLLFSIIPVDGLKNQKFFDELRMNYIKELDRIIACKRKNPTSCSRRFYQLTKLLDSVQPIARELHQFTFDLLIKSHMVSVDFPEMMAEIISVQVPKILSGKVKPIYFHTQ

Row | SMILES | outcome | AC50
1 | Cc1nc(-c2ccc3c(c2)CCN(CCC2CCC(NC(=O)/C=C/c4ccc(F)cc4)CC2)CC3)no1 (stereo not given) | inactive | –
2 | Cc1ccc(C)c(C)c1 | inactive | –
3 | CCOc1ccc2c(c1)C(C)=CC(C)(C)N2 | inactive | –
4 | CN[C@H]1CC[C@@H](c2ccc(Cl)c(Cl)c2)c2ccc(S(N)(=O)=O)cc21 | – | 19.9 µM (active)
5 | COc1cc(C=O)ccc1O | inactive | –
6 | CC(=O)Oc1ccccc1C(=O)O | inactive | –
7 | Cc1ccc(N(C)C)cc1 | inactive | –
8 | COc1cc(-c2nc(NC(=O)c3cc4cc(C)cc(C)c4n3CC(=O)O)sc2CCC2CCCCC2)c(OC)cc1Cl | – | 49.1 µM (active)
9 | COc1ccc(C)cc1N | inactive | –
10 | COc1ccc2c(c1)c(CC(=O)O)c(C)n2C(=O)c1ccc(Cl)cc1 | inactive | –
11 | COc1ccc(S(=O)(=O)N2C(=O)[C@@](c3ccccc3OC)(N3C[C@H](O)C[C@H]3C(=O)N(C)C)c3cc(Cl)ccc32)c(OC)c1 | – | 27.2 µM (active)
12 | CC(C)(C)c1cc(O)c(C(C)(C)C)cc1O | inactive | –
13 | Cc1cccc(Nc2cc(Cl)nc(SCC(=O)O)n2)c1C | inactive | –
14 | Cc1ccccc1Cl | inactive | –
15 | O=C(O)Cc1ccccc1Nc1c(Cl)cccc1Cl | inactive | –
16 | Cc1cccc(C)c1O | inactive | –
17 | Cc1ccc(C)c(O)c1C | inactive | –
18 | CNC(=O)[C@H]1O[C@@H](n2cnc3c(NCc4cc(Cl)ccc4OCc4cc(C)no4)ncnc32)[C@H](O)[C@@H]1N | inactive | –
19 | Cc1cc(NC(=O)C(=O)O)cc(C)c1Oc1ccc(O)c2c1CCC2 | inactive | –
20 | COCCOC[C@H](CC1(C(=O)NC2CCC(C(=O)O)CC2)CCCC1)C(=O)Oc1ccc2c(c1)CCC2 (stereo not given in full) | inactive | –
